Bioassay records as filed in PubChem BioAssay.
p97 inhibitor: inhibitors of human p97 ATPase, primary screen, biochemical. Transitional endoplasmic reticulum ATPase (Homo sapiens), P55072. recombinant p97 ATPase, Kinase-Glo ATP luminescence, 3 h. inhibition, % at 8 µM. hit rate 0.42% among 220,000. AID 1481, 2009; in the data active = inhibition above about 15%
Target sequence (P55072 whole entry, looked up): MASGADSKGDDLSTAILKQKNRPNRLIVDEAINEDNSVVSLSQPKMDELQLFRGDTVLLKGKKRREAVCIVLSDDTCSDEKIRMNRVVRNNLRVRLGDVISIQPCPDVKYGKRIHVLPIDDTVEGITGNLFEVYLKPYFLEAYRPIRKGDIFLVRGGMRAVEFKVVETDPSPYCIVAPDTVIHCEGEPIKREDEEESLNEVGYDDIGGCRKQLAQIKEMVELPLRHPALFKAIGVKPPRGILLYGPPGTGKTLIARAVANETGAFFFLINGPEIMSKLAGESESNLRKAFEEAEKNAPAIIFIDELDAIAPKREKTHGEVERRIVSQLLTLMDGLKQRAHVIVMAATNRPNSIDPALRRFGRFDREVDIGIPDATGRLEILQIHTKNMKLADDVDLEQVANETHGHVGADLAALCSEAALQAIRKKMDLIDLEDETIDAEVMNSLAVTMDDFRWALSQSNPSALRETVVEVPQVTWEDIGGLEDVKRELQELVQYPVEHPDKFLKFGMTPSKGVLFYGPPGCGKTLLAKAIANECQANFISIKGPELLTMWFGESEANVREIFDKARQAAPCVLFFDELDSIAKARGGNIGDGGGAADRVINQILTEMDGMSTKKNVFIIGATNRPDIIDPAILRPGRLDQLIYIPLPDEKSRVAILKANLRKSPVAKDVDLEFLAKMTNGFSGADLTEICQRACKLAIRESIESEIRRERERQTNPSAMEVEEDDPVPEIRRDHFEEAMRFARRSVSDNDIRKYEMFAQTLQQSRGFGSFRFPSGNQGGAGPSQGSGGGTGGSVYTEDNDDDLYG
HCT116 PTEN-null: growth suppression of PTEN-null HCT116, primary screen, cell-based, CellTiter-Glo | HCT116 PTEN-null viability, 60 h; hits give low values | viability, % at 10 µM | AID 827, 2007 | hit rate 1.2% among 140,000;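 active = viability at or below a set limit, 4 SD under the median of all tested compounds, cut at about 3.7% in these data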;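 note: PTEN knockout HCT116 line with beta catenin targeted HCT116 as companion control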
ROMK primary: ROMK potassium channel modulators, primary screen, cell-based, thallium flux, MLSMR library; ATP-sensitive inward rectifier potassium channel 1 (Homo sapiens), P48048; Tet-inducible ROMK, thallium flux fluorescence; actives lie on both sides; B-score at 10 µM; hit rate 2% among 130,000; AID 1918, 2009;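 active = signal ratio slope over the read window, or its plate-corrected B-score, at least 3 SD from the plate mean, either direction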;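 note: B-score of the F/F0 ratio slope over 7 to 12 s after thallium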
L major viab: Leishmania major promastigote growth inhibition, primary screen | Leishmania major promastigotes, resazurin fluorescence viability | inhibition, % at 10 µM | hit rate 9% among 200,000; in the data active = inhibition above about 50%;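 note: promastigotes grown with compound for 44 hours at 28 °C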
bCat KO growth: primary screen for growth suppressors in beta-catenin knockout HCT116 cells (colon tumor, human); HCT116 beta-catenin knockout viability, CellTiter-Glo, 60 h; hits give low values; AID 818, 2007; viability, % at 10 µM; hit rate 1.5% among 140,000;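 active = viability at or under a set limit, the compound median less 4 SD, cut at about 6% in these data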
INS promoter inh: inhibitors of insulin promoter-driven GFP, primary screen, imaging, TRM-6 cells (human fetal islet line), eGFP reporter, cell count; reporter expression induced with tamoxifen; inhibition, % at 2 µM; hit rate 0.9% among 130,000; AID 1273, 2008;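 active = inhibition above the mean plus 3 SD, with well images judged a real hit on visual review, cut at about 60% in these data, passing the limit was not always enough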
Numbers stand for hits. Only some compounds are listed: those with a hit (about 10% of all), similar ones and a draw of the others.

What do the screens show for `CCOCCCN(Cc1cc2cc(C)cc(C)c2[nH]c1=O)C(=O)N(CC)CC`?
p97 inhibitor: inactive; HCT116 PTEN-null: inactive; L major viab: 58; bCat KO growth: inactive; INS promoter inh: inactive

Results for O=C(NNC(=O)c1cc(-c2cccnc2)nc2ccccc12)Nc1ccc(Cl)cc1 ?
p97 inhibitor: inactive; ROMK primary: inactive; L major viab: inactive

How did CCOC(=O)c1sc(NC(=O)CSc2nncn2C)nc1C do in these assays?
p97 inhibitor: inactive; ROMK primary: inactive; L major viab: inactive

What do the screens show for `CCN(CC)CCNCC(O)(c1ccc(Cl)cc1)c1ccc(Cl)cc1`?
p97 inhibitor: inactive; ROMK primary: inactive; L major viab: 72; INS promoter inh: inactive

Results for Cc1ccc(NC(=O)Cc2ccc3c(c2)CCCC3)cc1C ?
p97 inhibitor: inactive; HCT116 PTEN-null: inactive; L major viab: inactive; bCat KO growth: inactive; INS promoter inh: inactive

How did Cc1cc2ccccc2c(=O)n1CC(=O)NCCC1=CCCCC1 do in these assays?
p97 inhibitor: inactive; ROMK primary: inactive; L major viab: inactive; INS promoter inh: inactive

How did CCOc1nc(NCCc2ccc(OC)c(OC)c2)nc(NC(C)(C)CO)n1 do in these assays?
p97 inhibitor: inactive; HCT116 PTEN-null: inactive; ROMK primary: inactive; L major viab: 53; bCat KO growth: inactive; INS promoter inh: inactive

What do the screens show for `COC(=O)c1ccccc1C(=O)c1ccc2c(c1)NC(=O)CO2`?
p97 inhibitor: inactive; ROMK primary: inactive; L major viab: inactive

How did CCOC(=O)C(C(=O)OCC)C(Nc1ccc(Br)cc1)c1ccccc1 (centres undefined) do in these assays?
p97 inhibitor: inactive; HCT116 PTEN-null: 1.5; ROMK primary: inactive; L major viab: inactive; bCat KO growth: 1.5; INS promoter inh: inactive

How did Cc1sc2ncn(CC(=O)NCc3ccco3)c(=O)c2c1-c1ccccc1 do in these assays?
p97 inhibitor: inactive; ROMK primary: inactive; L major viab: inactive

How did Cn1cc(CC(=O)N2CCN(c3ccc(Cl)cc3)CC2)c2ccccc21 do in these assays?
p97 inhibitor: inactive; HCT116 PTEN-null: inactive; ROMK primary: inactive; L major viab: 64.7; bCat KO growth: inactive; INS promoter inh: inactive

Results for COc1ccc(CC(=O)NNC(=O)CSc2nnc(Cc3ccc(OC)cc3)n2-c2ccccc2)cc1 ?
p97 inhibitor: inactive; HCT116 PTEN-null: inactive; L major viab: inactive; bCat KO growth: inactive; INS promoter inh: 71

How did CC(C)n1c(NCCO)nc2ccccc21 do in these assays?
p97 inhibitor: inactive; ROMK primary: inactive; L major viab: inactive; INS promoter inh: inactive

How did CN(C)S(=O)(=O)c1ccc(C(=O)N2CCN(S(=O)(=O)c3cccs3)CC2)cc1 do in these assays?
p97 inhibitor: inactive; ROMK primary: inactive; L major viab: 75; INS promoter inh: inactive

How did Cc1cc(N2CCN(C)CC2)nc2ccc(NC(=O)c3ccc(Br)o3)cc12 do in these assays?
p97 inhibitor: inactive; HCT116 PTEN-null: inactive; ROMK primary: inactive; L major viab: 92; bCat KO growth: inactive

What do the screens show for `COc1ccccc1N(C)S(=O)(=O)c1ccc(C(=O)OCC(=O)c2c[nH]c3ccccc23)cc1`?
p97 inhibitor: inactive; HCT116 PTEN-null: inactive; L major viab: 100; bCat KO growth: inactive; INS promoter inh: inactive

How did CN1CCN(c2ccc(NC(=O)COc3ccccc3Cl)cc2)CC1 do in these assays?
p97 inhibitor: inactive; HCT116 PTEN-null: inactive; L major viab: 100; bCat KO growth: inactive; INS promoter inh: inactive

How did COc1cc(NC(=O)c2cccc(COCC(F)(F)C(F)F)c2)cc(OC)c1OC do in these assays?
p97 inhibitor: inactive; HCT116 PTEN-null: inactive; L major viab: inactive; bCat KO growth: inactive

What do the screens show for `C=CCc1cc(Cl)ccc1OCCN(C)C`?
p97 inhibitor: inactive; HCT116 PTEN-null: inactive; L major viab: 96; bCat KO growth: inactive; INS promoter inh: inactive

Results for COc1ccc2cnn(CCOc3ccccc3)c(=O)c2c1OC ?
p97 inhibitor: inactive; HCT116 PTEN-null: inactive; ROMK primary: inactive; L major viab: 87; bCat KO growth: inactive

Results for COC(=O)c1ccccc1NC(=S)N(Cc1ccc2c(c1)OCO2)Cc1cc2ccc(C)cc2[nH]c1=O ?
p97 inhibitor: inactive; HCT116 PTEN-null: inactive; ROMK primary: inactive; L major viab: 97; bCat KO growth: inactive; INS promoter inh: inactive

Results for c1ccc2c(c1)CCN(Cc1nnnn1Cc1ccc3c(c1)OCO3)C2 ?
p97 inhibitor: inactive; HCT116 PTEN-null: inactive; L major viab: inactive; bCat KO growth: inactive; INS promoter inh: inactive

How did C#CCOc1ccccc1C(N)=O do in these assays?
p97 inhibitor: inactive

How did Cc1[nH]n(-c2ccccc2)c(=O)c1/C=N/N1C(=O)c2cccc3cccc(c23)C1=O do in these assays?
p97 inhibitor: inactive; ROMK primary: inactive; L major viab: 59; INS promoter inh: inactive

Results for COc1ccc(NC(=O)c2ccco2)cc1NC(=O)c1ccco1 ?
p97 inhibitor: inactive; HCT116 PTEN-null: inactive; L major viab: inactive; bCat KO growth: inactive

What do the screens show for `CC/C(=N/NC(=O)c1ccc(Br)o1)c1ccc(Cl)cc1`?
p97 inhibitor: inactive; HCT116 PTEN-null: inactive; ROMK primary: inactive; L major viab: inactive; bCat KO growth: inactive; INS promoter inh: inactive

What do the screens show for `O=c1[nH]c2ccccc2c(O)c1-c1cc2ccccc2oc1=O`?
p97 inhibitor: inactive; ROMK primary: inactive; L major viab: inactive

Results for Cc1cc(C)cc(C(=O)Nc2ccc(N3CCN(S(C)(=O)=O)CC3)cc2)c1 ?
p97 inhibitor: inactive; ROMK primary: inactive; L major viab: inactive

How did O=C(O)CC1S/C(=N/N=C/c2ccc(-c3ccc(Cl)cc3[N+](=O)[O-])o2)NC1=O (centres undefined) do in these assays?
p97 inhibitor: inactive; HCT116 PTEN-null: inactive; ROMK primary: inactive; L major viab: 99; bCat KO growth: inactive

Results for OC(COCc1ccccc1)CN1CCN(Cc2ccc3c(c2)OCO3)CC1 (centres undefined) ?
p97 inhibitor: inactive; ROMK primary: inactive; L major viab: 90

How did Cc1ccc(NC(=O)c2ccccc2NC(=O)Cc2ccccc2)cc1 do in these assays?
p97 inhibitor: inactive; HCT116 PTEN-null: inactive; ROMK primary: inactive; L major viab: inactive; bCat KO growth: inactive; INS promoter inh: inactive

What do the screens show for `COc1ccccc1C(=O)OCCNC(=O)Cn1cnc2c1c(=O)n(C)c(=O)n2C`?
p97 inhibitor: inactive; ROMK primary: inactive; L major viab: inactive

How did CCC(c1nnnn1Cc1ccc2c(c1)OCO2)N1CCN(c2ccc(F)cc2)CC1 (centres undefined) do in these assays?
p97 inhibitor: inactive; HCT116 PTEN-null: inactive; L major viab: inactive; bCat KO growth: inactive
